The list shows a part of the results. Inconclusive results are not listed. Activity calls are given as the source filed them. The call rests on the fitted dose curve.
Target: Alpha-synuclein (Homo sapiens) (UniProt P37840)
Test: Alpha-synuclein ThS binding assay
Conditions: recombinant alpha-synuclein fibrils, ThS fluorescence displacement
Procedure: NIH Molecular Libraries Screening Centers Network [MLSCN] NIH Chemical Genomics Center [NCGC] MLSCN Grant: 1 X01 MH079825-01 Assay Provider: Jeffrey A. Kuret, Ohio State University NCGC Assay Overview: Lewy body disease is characterized by the appearance of lesions containing alpha-synuclein. The protein components in these lesions can be induced to form filaments under experimentally tractable times when incubated in vitro with anionic inducers such as alkyl sulfate detergents or fatty acids. […] Here we describe the in vitro fibrillization of alpha-synuclein. Alpha-synuclein was induced to form filaments by incubation overnight at 37 C in the presence of arachidonic acid. A commonly used fluorescent probe for cross#nbeta-sheet structure, Thioflavin S (ThS), was also added to the reactions. […] Small molecules capable of ThS displacement or antagonizing fibrillization result in a decrease in ThS fluorescence, allowing determination of binding affinities for molecules screened.
NCGC Assay Protocol Summary The assay was performed in 96-well round bottom opaque plates (VWR, West Chester, PA) in 100 uL final volume. […] Fluorescence (ex = 440 nm; em = 485 nm) was measured after brief shaking (10 s) in a FlexStation plate reader (Molecular Devices, Sunnyvale, CA) operated at sensitivity 10, automatic PMT. […]

| SMILES | outcome |
| --- | --- |
| O=C(CCCCn1c(=O)[nH]c2ccccc2c1=O)NCc1ccc2c(c1)OCO2 | inactive |

Source: PubChem BioAssay AID937 (National Center for Advancing Translational Sciences (NCATS), 2007)
